# A collection of fitness landscapes (doi:10.1126/science.1257360)
# Over roughly 140,000 sequences, “enrichment ratio after two sorts for PhoP signalling” has its median near 0; the highest 2% begin near 11. This excerpt belongs to a sample that is enriched for the highest values.
# B1: PhoQ; a variant is named by its letters at X, in order, P23837 (parent)
# chain: MKKLLRLFFPLSLRVRFLLATAAVVLVLSLAYGMVALIGYSVSFDKTTFRLLRGESNLFYTLAKWENNKLHVELPENIDKQSPTMTLIYDENGQLLWAQRDVPWLMKMIQPDWLKSNGFHEIEADVNDTSLLLSGDHSIQQQLQEVREDDDDAEMTHSVAVNVYPATSRMPKLTIVVVDTIPVELKSSYMVWSWFIYVLSANLLLVIPLLWVAAWWSLRPIEALAKEVRELEEHNRELLNPATTRELTSLVRNLNRLLKSERERYDKYRTTLTDLTHSLKTPLXXLQXXLRSLRSEKMSVSDAEPVMLEQISRISQQIGYYLHRASMRGGTLLSRELHPVAPLLDNLTSALNKVYQRKGVNISLDISPEISFVGEQNDFVEVMGNVLDNACKYCLEFVEISARQTDEHLYIVVEDDGPGIPLSKREVIFDRGQRVDTLRPGQGVGLAVAREITEQYEGKIVAGESMLGGARMEVIFGRQHSAPKDE
# Variants of: B1
# Assay: enrichment ratio after two sorts for PhoP signalling (ratio (wild type AVST 3.29)); higher = more functional
# Conditions: with PhoP (E. coli)
row,Variant,enrichment ratio
1,SNRN,≤ 0.25
2,VNAY,≤ 0.25
3,NARV,≤ 0.25
4,WLPG,≤ 0.25
5,LHMC,≤ 0.25
6,VHGV,≤ 0.25
7,KDPY,≤ 0.25
8,PSCV,≤ 0.25
9,TKKT,≤ 0.25
10,TKLT,15.3
11,KKLT,≤ 0.25
12,TKQT,11.7
13,TKFT,≤ 0.25
14,TKPT,≤ 0.25
15,KAQT,≤ 0.25
16,KSQT,≤ 0.25
17,TKAT,14.5
18,TDYD,≤ 0.25
19,WDAF,≤ 0.25
20,MRHT,0.477
21,QEHT,9.94
22,YYHT,≤ 0.25
23,TEHT,27.2
24,MMHT,≤ 0.25
25,NEHT,≤ 0.25

row,Variant,enrichment ratio
1,KLHT,≤ 0.25
2,MLHT,11.5
3,MEHT,24.2
4,NWHY,≤ 0.25
5,TYIE,≤ 0.25
6,DLWY,≤ 0.25
7,KLWE,≤ 0.25
8,KHER,≤ 0.25
9,TVFL,≤ 0.25
10,LIMQ,≤ 0.25
11,NNDM,≤ 0.25
12,FCHM,≤ 0.25
13,STSV,9.12
14,TTSV,15.8
15,ATSV,12.7
16,YTSV,≤ 0.25
17,YDSV,≤ 0.25
18,KQSV,≤ 0.25
19,SWRT,≤ 0.25
20,RRQV,≤ 0.25
21,VWEC,≤ 0.25
22,TETA,≤ 0.25
23,TETR,≤ 0.25
24,TETE,18.8
25,QETE,≤ 0.25

row,Variant,enrichment ratio
1,METE,≤ 0.25
2,TETI,17.3
3,TETD,2.04
4,TETK,≤ 0.25
5,TETM,22.4
6,TETS,13.7
7,TEPM,≤ 0.25
8,RPDP,≤ 0.25
9,MVRG,≤ 0.25
10,NTNY,≤ 0.25
11,LYEH,≤ 0.25
12,IGTK,≤ 0.25
13,WQPW,≤ 0.25
14,PICS,≤ 0.25
15,DNDH,≤ 0.25
16,WQRE,≤ 0.25
17,LRQP,≤ 0.25
18,HPHL,≤ 0.25
19,GFYA,≤ 0.25
20,DGSI,≤ 0.25
21,GYWI,≤ 0.25
22,IGSE,≤ 0.25
23,TETG,35.8
24,QETG,≤ 0.25
25,METG,4.62

row,Variant,enrichment ratio
1,SFGG,≤ 0.25
2,PIPY,≤ 0.25
3,KIVE,≤ 0.25
4,EFFM,≤ 0.25
5,KQSN,≤ 0.25
6,SDSN,≤ 0.25
7,STSN,11.3
8,NSSN,≤ 0.25
9,KSSN,≤ 0.25
10,YTSN,≤ 0.25
11,SRSN,≤ 0.25
12,SCSN,12.3
13,SLSN,8.45
14,SQSN,7.46
15,SNSN,12.5
16,SSSN,12.1
17,DMGM,≤ 0.25
18,VHGA,≤ 0.25
19,FTWC,≤ 0.25
20,RPLR,≤ 0.25
21,EKAY,≤ 0.25
22,FPIV,≤ 0.25
23,TGSN,8.1
24,SGSG,8.15
25,SGSN,13.3

row,Variant,enrichment ratio
1,WDWH,≤ 0.25
2,SESK,5.02
3,SENK,≤ 0.25
4,SETC,13.2
5,SESQ,13.9
6,DDSC,≤ 0.25
7,KYSC,≤ 0.25
8,SESC,18.4
9,SRSH,≤ 0.25
10,SRSQ,≤ 0.25
11,SEFC,10.4
12,SESH,13.1
13,SQSQ,8.8
14,LSYF,0.698
15,FERS,≤ 0.25
16,FKHR,≤ 0.25
17,QKRW,≤ 0.25
18,TIRN,≤ 0.25
19,KKEL,≤ 0.25
20,MLWA,≤ 0.25
21,HFVY,≤ 0.25
22,GASL,3.66
23,METM,4.44
24,SETH,15.6
25,SETG,9.95

row,Variant,enrichment ratio
1,SEEC,15.4
2,KYEC,≤ 0.25
3,SETI,19.9
4,SETA,10.5
5,SLEC,≤ 0.25
6,SETW,3.01
7,SETM,18.3
8,SETK,≤ 0.25
9,ICMG,≤ 0.25
10,NYHW,≤ 0.25
11,EGMK,≤ 0.25
12,SVFE,≤ 0.25
13,PKCE,≤ 0.25
14,LWIA,≤ 0.25
15,VVHK,≤ 0.25
16,PWSL,≤ 0.25
17,YMEP,≤ 0.25
18,SASH,12.2
19,KYMH,≤ 0.25
20,SANH,≤ 0.25
21,SEMH,19.3
22,SASK,≤ 0.25
23,SETD,≤ 0.25
24,STMH,8.42
25,SETE,5.75

row,Variant,enrichment ratio
1,SETS,12
2,DGLS,≤ 0.25
3,FPTK,≤ 0.25
4,DPHW,≤ 0.25
5,WDVW,≤ 0.25
6,QFAR,≤ 0.25
7,VVQA,≤ 0.25
8,PSLS,≤ 0.25
9,WGGY,≤ 0.25
10,ITTH,≤ 0.25
11,DSGI,≤ 0.25
12,NRIH,≤ 0.25
13,GCGM,2.98
14,KAIM,≤ 0.25
15,KATM,≤ 0.25
16,GAIM,15.4
17,GSWM,≤ 0.25
18,GCIM,24.5
19,NATM,≤ 0.25
20,GSIM,11.6
21,GAPM,≤ 0.25
22,GSTM,6.87
23,GCCK,≤ 0.25
24,GATM,15.3
25,TSES,2.55

row,Variant,enrichment ratio
1,SFWK,≤ 0.25
2,AMIT,≤ 0.25
3,NCDK,≤ 0.25
4,DMRV,≤ 0.25
5,EDCW,≤ 0.25
6,MMNP,≤ 0.25
7,DYLI,≤ 0.25
8,GVIM,19.3
9,MAPM,≤ 0.25
10,GIIM,1.99
11,FMTM,≤ 0.25
12,NIIM,≤ 0.25
13,NVIM,≤ 0.25
14,GVWM,≤ 0.25
15,YHIM,≤ 0.25
16,GNIM,13.4
17,GGIM,13.9
18,GTIM,2.86
19,MATM,22.6
20,VKAK,≤ 0.25
